Our source for the inhibition values is PubChem BioAssay AID777 (Sanford-Burnham Center for Chemical Genomics, 2007).

Molecules are shown by their SMILES. In all, about 96,000 compounds went through this assay and about 19,000 (20%) were called active. Only a sample is shown. Unmarked numbers belong to inactive results.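 How the source made its calls: active means blocking of liver enzyme CYP2C9 beyond about 50% at 5 µM (limit read from the data); inactive means the rest.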

As a reminder, the inhibition is the drop in the measured response relative to a control, in per cent.

The target of this experiment is Cytochrome P450 2C9 (Homo sapiens) (UniProt P11712). The experiment can be described thus: blockers of cytochrome P450 2C9 activity – biochemical, luminescence, ADME assay, primary screen (AID 777). The following applies: CYP2C9 Supersomes, luciferin-H conversion, at 5 µM, stronger effect = higher value.
Cytochrome P450 2C9 (Homo sapiens), sequence (P11712 whole entry, looked up): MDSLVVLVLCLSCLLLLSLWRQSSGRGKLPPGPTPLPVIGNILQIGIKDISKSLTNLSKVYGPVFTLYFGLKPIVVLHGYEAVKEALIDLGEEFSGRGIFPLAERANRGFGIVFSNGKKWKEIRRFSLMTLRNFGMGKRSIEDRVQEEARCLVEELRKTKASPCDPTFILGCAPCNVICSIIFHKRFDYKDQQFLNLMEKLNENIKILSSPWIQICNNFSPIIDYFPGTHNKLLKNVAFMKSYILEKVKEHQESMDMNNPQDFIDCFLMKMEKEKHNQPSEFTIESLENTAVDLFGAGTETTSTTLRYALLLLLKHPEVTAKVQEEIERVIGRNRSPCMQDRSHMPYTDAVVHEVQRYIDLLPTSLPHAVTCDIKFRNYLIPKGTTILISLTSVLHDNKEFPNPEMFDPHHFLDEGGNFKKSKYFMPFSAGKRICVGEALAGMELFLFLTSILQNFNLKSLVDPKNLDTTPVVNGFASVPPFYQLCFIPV
For the molecule `Cc1n[nH]c(=O)n1-c1ccc(Oc2ccccc2)cc1`, the inhibition was 0.7%.
For `CCCCOC(=O)Cn1c(=N)n(CCN(CC)CC)c2ccccc21`, the inhibition was -37.7%.
As to `CC12C(=O)N(n3cnnc3)C(=O)C1C1C=CC2C1` (stereo not drawn), the inhibition is 1.9%.
`CC(O)CN(Cc1ccc(Cl)cc1)CC(C)O` (stereo not drawn): the inhibition is -2.8%.
Turning to `CC(=O)Cc1nsc(NC(=O)c2csc3c2CCCC3)n1`, the inhibition was 30%.
For the molecule `CCN(Cc1ccncc1)C(=O)c1cccc(S(=O)(=O)N2CCOCC2)c1`, the inhibition is 94.8% (active).
The value for `COc1ccc(CCNC(=O)C2CCN(c3nn4c(=O)cc(C)nc4s3)CC2)cc1OC` was -11.8%; that for `CCCCN=C1N/C(=C\c2ccco2)C(=O)N1c1ccccc1` was 2.2%.
In the case of `c1ccc2c(NCC3CCCO3)nc(-c3ccncc3)nc2c1` (stereo not drawn), the inhibition is 83% (active).
`O=C(CC1Nc2ccccc2NC1=O)Nc1ccccc1` (stereo not drawn): the inhibition is 6.5%.
Take `CCC(=O)c1ccc(OCC(O)CN2CC(C)OC(C)C2)cc1` (stereo not drawn): the inhibition is 18.3%.
On to `N#Cc1cccc(CSc2nnc(CCCO)n2-c2ccccc2)c1`, for which the inhibition was 11.5%.
The value for `Cc1ccc(-c2noc(CC(c3ccccc3)c3ccccc3)n2)cc1` was 55.2% (active); that for `COC(=O)C1=C(C)N=C2SC(C)C(=O)N2C1/C=C/c1ccccc1` (stereo not drawn) was 48.6%.
As for `N#CCSc1nc2ccc(N3CCOCC3)cc2c(=O)n1CCc1ccccc1`, the figure is 30.9%; as for `O=C(Nc1cccc2ncccc12)C(Cl)(Cl)Cl`, 49.6%; as for `CC(=O)Nc1ccc(S(=O)(=O)N2CCSCC2)cc1`, 14%.
On to `CCC(C)Sc1nnc(-c2c[nH]c3ccccc23)n1CCOC` (stereo not drawn), for which the inhibition was -4.5%.
Take `CCC(=O)c1ccc(OCC(O)CN2CCN(c3cccc(C(F)(F)F)c3)CC2)cc1` (stereo not drawn): the inhibition was 22%.
Turning to `C=C(C)Cn1c(N2CCN(CC)CC2)nc2c1c(=O)[nH]c(=O)n2C`, the inhibition was -14.5%.
In the case of `CCN(CC)CCN1C(=O)C(=O)/C(=C(/O)c2ccc(OC)c(OC)c2)C1c1ccccn1` (stereo not drawn), the inhibition was -10.7%.
In the case of `Cc1ccc(SCCC(=O)OCC(=O)Nc2ncc(Cl)cc2Cl)cc1`, the inhibition is 37.2%.
The value for `Cc1nc2ccc(NC(=O)C(F)(F)F)cc2o1` was 4.8%; that for `O=C(Nc1ccc(Br)cc1)c1cccc(NC(=O)C2C3CC4OC(=O)C2C4C3)c1` (stereo not drawn) was 66.4% (active).
The value for `COc1cc(-c2nc(-c3ccncc3)no2)cc(OC)c1OC` was 76.6% (active); that for `Cc1cc(C(=O)COC(=O)c2cccs2)c(C)n1-c1c(C)n(C)n(-c2ccccc2)c1=O` was 15.4%; that for `CCOn1c(SC(C)C)nc2ccccc2c1=O` was 17.6%.
For `c1ccc(-c2cn3cccnc3n2)cc1`, the inhibition was -1.3%.
